In PubChem BioAssay (NCATS):
Inconclusive results are not listed. A call without a number means that no potency is given here. The source made the active and inactive calls. Unless noted, the call rests on the fitted dose curve.

How the values were obtained:
[1] = qHTS for Inhibitors of the Functional Ribonucleoprotein Complex (vRNP) of Lassa (LASV) Arenavirus: LASV Primary Screen - GLuc reporter signal (AID 1347082; calls by dose curve; tested in HEK293 reporter line; further: nearly all actives have a fitted effect of over 60% in size; further: potency means the concentration at half of the fitted maximal effect)
[2] = qHTS for Inhibitors of the Functional Ribonucleoprotein Complex (vRNP) of Lassa (LASV) Arenavirus: Viability assay - alamar blue signal for LASV Primary Screen (AID 1347083; calls by dose curve; tested in HEK293 reporter line; further: nearly all actives have a fitted effect of over 80% in size; further: potency means the concentration at half of the fitted maximal effect)
[3] = qHTS for Inhibitors of the Functional Ribonucleoprotein Complex (vRNP) of Lymphocytic Choriomeningitis Arenaviruses (LCMV): Viability assay - alamar blue signal for LCMV Primary Screen (AID 1347085; calls by dose curve; tested in HEK293 reporter line; further: nearly all actives have a fitted effect of over 80% in size; further: potency means the concentration at half of the fitted maximal effect)
[4] = target: Nucleoprotein (Lymphocytic choriomeningitis virus (strain Armstrong)) (UniProt P09992); experiment: qHTS for Inhibitors of the Functional Ribonucleoprotein Complex (vRNP) of Lymphocytic Choriomeningitis Arenaviruses (LCMV): LCMV Primary Screen - GLuc reporter signal (AID 1347086); further: nearly all actives have a fitted effect of over 70% in size; further: potency means the concentration at half of the fitted maximal effect
[5] = qHTS of pediatric cancer cell lines to identify multiple opportunities for drug repurposing: Primary screen for DAOY cells (AID 1347090; active means well fitted curve in the direction sought with a large enough effect; an effect the other way counts as inactive or inconclusive; further: nearly all actives have a fitted effect of over 55% in size; further: potency means the concentration at half of the fitted maximal effect)
Outline: (§1)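 Viability measured as metabolically active cells via CellTiter-Glo luminescence following 48 hours of compound exposure, 11-point dilutions in confirmatory testing. 500-1,000 cells/well plated 5 hours before dosing; controls were DMSO and 2.3 µM bortezomib.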

[6] = qHTS of pediatric cancer cell lines to identify multiple opportunities for drug repurposing: Primary screen for SJ-GBM2 cells (AID 1347091; active means well fitted curve in the direction sought with a large enough effect; an effect the other way counts as inactive or inconclusive; further: potency means the concentration at half of the fitted maximal effect)
Outline: as §1

[7] = qHTS of pediatric cancer cell lines to identify multiple opportunities for drug repurposing: Primary screen for TC32 cells (AID 1347089; active means well fitted curve in the direction sought with a large enough effect; an effect the other way counts as inactive or inconclusive; further: nearly all actives have a fitted effect of over 60% in size)
Outline: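 qHTS, TC32, 48 h drug treatment, CellTiter-Glo luminescence as a proxy for metabolically active cells; primary top concentration 46 µM (MIPE 11-pt, NPC 8-pt); confirmatory 11-pt.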

[8] = qHTS of pediatric cancer cell lines to identify multiple opportunities for drug repurposing: Primary screen for A673 cells (AID 1347092; active means well fitted curve in the direction sought with a large enough effect; an effect the other way counts as inactive or inconclusive; further: nearly all actives have a fitted effect of over 45% in size)
Outline: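 Luminescence from CellTiter-Glo, taken after 15 min at room temperature, served as the proxy for metabolically active cells following 48 h treatment. Both potency and efficacy were taken from curves fitted to the titration data.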

Sequence of Nucleoprotein (Lymphocytic choriomeningitis virus (strain Armstrong)) (P09992 whole entry, looked up): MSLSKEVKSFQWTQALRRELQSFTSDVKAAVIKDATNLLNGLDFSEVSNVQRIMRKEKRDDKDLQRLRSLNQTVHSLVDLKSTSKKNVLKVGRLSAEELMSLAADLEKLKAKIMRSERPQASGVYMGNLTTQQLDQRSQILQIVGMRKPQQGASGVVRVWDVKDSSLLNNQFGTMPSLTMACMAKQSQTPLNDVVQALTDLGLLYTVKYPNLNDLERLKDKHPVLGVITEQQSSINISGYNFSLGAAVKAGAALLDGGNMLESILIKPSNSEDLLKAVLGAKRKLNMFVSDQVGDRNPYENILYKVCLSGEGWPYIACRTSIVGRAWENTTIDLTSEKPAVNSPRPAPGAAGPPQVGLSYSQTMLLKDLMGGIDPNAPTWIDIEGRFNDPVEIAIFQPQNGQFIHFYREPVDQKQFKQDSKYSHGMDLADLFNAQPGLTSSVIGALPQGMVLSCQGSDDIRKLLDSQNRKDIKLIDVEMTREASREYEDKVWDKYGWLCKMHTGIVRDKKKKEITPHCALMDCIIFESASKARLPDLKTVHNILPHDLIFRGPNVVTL

Compound | Potency [1] | Potency [2] | Potency [3] | Potency [4] | Potency [5] | Potency [6] | Potency [7] | Potency [8]
Cc1cc2c(cc1C1(c3ccc(C(=O)O)cn3)CC1)C(C)(C)CCC2(C)C | inactive | inactive | inactive | inactive | – | – | – | –
COCCn1c2c([n+](Cc3cnccn3)c1C)C(=O)c1ccccc1C2=O | 0.109 µM (active) | 0.109 µM (active) | 96.8 nM (active) | 0.0685 µM (active) | – | – | – | –
Cc1cc(-c2ccccc2)nnc1NCCN1CCOCC1 | inactive | inactive | inactive | inactive | – | – | – | –
CCCCc1ccc(NS(=O)(=O)c2ccc(C)c(C(=O)N3CCN(c4cccc(C)c4C)CC3)c2)cc1 | inactive | inactive | inactive | inactive | – | – | – | –
O=C(NOC[C@H](O)CO)c1ccc(F)c(F)c1Nc1ccc(I)cc1F | inactive | inactive | inactive | inactive | – | – | – | –
O=C1[C@H](Cc2ccc(O)cc2)N2C(=O)CCN(C(=O)NCc3ccccc3)[C@H]2CN1Cc1cccc2ccccc12 | 19.3 µM (active) | 19.3 µM (active) | 24300 nM (active) | 19.3 µM (active) | – | – | – | –
O=C(Nc1cccc(Cl)c1)Nc1ncc(CCNc2ncnc3ccsc23)s1 | inactive | inactive | inactive | inactive | – | – | – | –
CCN1CCc2nc(N)oc2CC1 | inactive | inactive | inactive | inactive | – | – | – | –
CC1(C)OC2=C(C(=O)c3ccccc3C2=O)[C@H](NCc2ccccc2)[C@H]1O | 2.73 µM (active) | 3.06 µM (active) | 2170 nM (active) | 0.863 µM (active) | – | – | – | –
Oc1c(I)cc(I)c2cccnc12 | inactive | inactive | inactive | inactive | – | – | – | –
COc1c(N2CCNC(C)C2)c(F)cc2c(=O)c(C(=O)O)cn(C3CC3)c12 (centres undefined) | inactive | inactive | inactive | inactive | – | – | – | –
Cc1ccc(S(=O)(=O)Nc2cc(Cl)ccc2C(=O)Nc2nc(-c3ccccc3)cs2)cc1 | inactive | inactive | inactive | inactive | – | – | – | –
Fc1ccc(Cl)cc1-c1nc(Nc2ccncc2)c2nccnc2n1 | inactive | inactive | inactive | inactive | – | – | – | –
Cc1c(C(=O)Nc2ccc(N3C[C@@H](C)O[C@@H](C)C3)nc2)cccc1-c1ccc(OC(F)(F)F)cc1 | inactive | inactive | inactive | inactive | – | – | – | –
COc1ccc2cc(CCC(C)=O)ccc2c1 | inactive | inactive | inactive | inactive | – | – | – | –
CNC(=O)c1ccc(N2C(=S)N(c3ccc(C#N)c(C(F)(F)F)c3)C(=O)C2(C)C)cc1F | inactive | inactive | inactive | inactive | – | – | – | –
CCOC(=O)[C@@H](N)CCC(=O)N[C@@H](CSCc1ccccc1)C(=O)N[C@@H](C(=O)OCC)c1ccccc1 | inactive | inactive | inactive | inactive | – | – | – | –
[O-][n+]1cccc(CO)c1 | inactive | inactive | inactive | inactive | – | – | – | –
CN(C(=O)C(Cl)Cl)c1ccc(OC(=O)c2ccco2)cc1 | inactive | inactive | inactive | inactive | – | – | – | –
O=C(NCCS(=O)(=O)c1ccc(C(F)(F)F)cn1)c1ccc(Cl)cc1 | inactive | inactive | inactive | inactive | – | – | – | –

Compound | Potency [1] | Potency [2] | Potency [3] | Potency [4] | Potency [5] | Potency [6] | Potency [7] | Potency [8]
C[C@H](CN1CCCC1)C(=O)c1ccc(C(F)(F)F)cc1 | inactive | inactive | inactive | inactive | – | – | – | –
CC(C)(C)NCC(O)c1ccc(O)c(CO)c1 (centres undefined) | inactive | inactive | inactive | inactive | – | – | – | –
O=C(O)c1ccccc1NCCc1ccccc1 | inactive | inactive | inactive | inactive | – | – | – | –
CC(=O)Oc1ccccc1C(=O)O | inactive | inactive | inactive | inactive | – | – | – | –
CCN(CC)CCCCNc1nc2cc(Cl)c(Cl)cc2nc1-c1ccc(-c2cccs2)s1 | inactive | inactive | inactive | inactive | – | – | – | –
CCCCCCCCCCCCCC(=O)OC(C)C | inactive | inactive | inactive | inactive | – | – | – | –
Cc1ccc(-c2ncn(-c3ccc(Nc4nccc(-c5cccc(N6CCOCC6)c5)n4)cc3)n2)cn1 | inactive | 0.485 µM (active) | 485 nM (active) | inactive | – | – | – | –
O=S(c1cc(Cl)cc(Cl)c1O)c1cc(Cl)cc(Cl)c1O | inactive | inactive | inactive | inactive | – | – | – | –
O=C(O)CNC(=O)CNC(=O)CNC(=O)CSC(=O)c1ccccc1 | inactive | inactive | inactive | inactive | – | – | – | –
O=c1cc(-c2ccccc2)oc2ccccc12 | inactive | inactive | inactive | inactive | – | – | – | –
Cn1c2cc(S(C)=O)sc2c2cnn(Cc3cccc(N)c3)c(=O)c21 (centres undefined) | inactive | inactive | inactive | inactive | – | – | – | –
COc1cc(S(N)(=O)=O)cc(C(=O)O)c1OC | inactive | inactive | inactive | inactive | – | – | – | –
CCNC(=O)c1noc(-c2cc(C(C)C)c(O)cc2O)c1-c1ccc(CN2CCOCC2)cc1 | 0.611 µM (active) | 0.273 µM (active) | 544 nM (active) | 0.306 µM (active) | – | – | – | –
COc1ccc(CCN(C)CCCOc2ccc(S(=O)(=O)c3[nH]c4ccccc4c3C(C)C)cc2)cc1OC | inactive | inactive | inactive | inactive | – | – | – | –
CCC(C(=O)O)c1ccc(N2Cc3ccccc3C2=O)cc1 (centres undefined) | inactive | inactive | inactive | inactive | – | – | – | –
CC(=O)N[C@@H](Cc1ccc(O)cc1)C(=O)O | inactive | inactive | inactive | inactive | – | – | – | –
COc1cc2c(cc1OC)C(=O)CC2 | inactive | inactive | inactive | inactive | – | – | – | –
CC(C)OC(=O)c1cc(C(=O)OC(C)C)cc([N+](=O)[O-])c1 | inactive | inactive | inactive | inactive | – | – | – | –
C[C@]12C[C@H](O)[C@H]3[C@@H](CCC4=CC(=O)CC[C@@]43C)[C@@H]1CC[C@@H]2C(=O)CO | inactive | inactive | inactive | inactive | – | – | – | –
[O-][n+]1cccc(/C(Cl)=N/OC[C@@H](O)CN2CCCCC2)c1 | inactive | inactive | inactive | inactive | – | – | – | –

Compound | Potency [1] | Potency [2] | Potency [3] | Potency [4] | Potency [5] | Potency [6] | Potency [7] | Potency [8]
CC(C)=CCCC(C)=CCCC(C)=CCSc1ccccc1C(=O)O | 5.44 µM (active) | 2.43 µM (active) | 9680 nM (active) | 4.32 µM (active) | – | – | – | –
O=C(NO)c1ccccc1 | inactive | inactive | inactive | inactive | – | – | – | –
CCCn1c(=O)c2[nH]c(C34CC5CC3C[C@@H](C5)C4)nc2n(CCC)c1=O | inactive | inactive | inactive | inactive | – | – | – | –
OCc1ccccn1 | inactive | inactive | inactive | inactive | – | – | – | –
C[C@@H](N)C1CCC(C(=O)Nc2ccncc2)CC1 (some centres undefined) | inactive | 21.7 µM (active) | 863 nM (active) | 9.68 µM (active) | – | – | – | –
Cc1cccc(C)c1NC(=O)c1ccccc1C(=O)O | inactive | inactive | inactive | inactive | – | – | – | –
COc1cc(N2CCC(N3CCN(C)CC3)CC2)ccc1Nc1ncc(Cl)c(Nc2ccccc2S(=O)(=O)C(C)C)n1 | inactive | inactive | inactive | inactive | – | – | – | –
CC(C)(c1ccc(O)cc1)c1ccc(O)cc1 | inactive | inactive | inactive | inactive | – | – | – | –
NCCO | inactive | inactive | inactive | inactive | – | – | – | –
COc1ccc(CC2SC(=O)NC2=O)cc1C(=O)NCc1ccc(C(F)(F)F)cc1 (centres undefined) | inactive | inactive | 38500 nM (active) | inactive | – | – | – | –
CC(C)C[C@H](NC(=O)[C@@H](O)[C@H](N)Cc1ccccc1)C(=O)O | inactive | inactive | inactive | inactive | – | – | – | –
CC(C)CCCC(C)CCCC(C)CCCCC(C)CCCC(C)CCCC(C)C (centres undefined) | inactive | inactive | inactive | inactive | – | – | – | –
CCCN(CCC)c1c([N+](=O)[O-])cc(S(N)(=O)=O)cc1[N+](=O)[O-] | inactive | inactive | inactive | inactive | 48.6 µM (active) | 43.3 µM (active) | – | –
CC(C)(C)C(O)C(Oc1ccc(Cl)cc1)n1cncn1 (centres undefined) | inactive | inactive | inactive | inactive | inactive | inactive | inactive | inactive
CC(=O)Nc1ccc(O)cc1 | inactive | inactive | inactive | inactive | – | – | – | –
NC(=O)C1CCCc2c1[nH]c1ccc(Cl)cc21 (centres undefined) | inactive | inactive | inactive | inactive | – | – | – | –
N[C@H]1C(O)O[C@H](CO)[C@@H](O)[C@@H]1O (some centres undefined) | inactive | inactive | inactive | inactive | – | – | – | –
CCn1c(-c2nonc2N)nc2cnc(Oc3cccc(NC(=O)c4ccc(OCCN5CCOCC5)cc4)c3)cc21 | 15.3 µM (active) | 12.2 µM (active) | – | 17.2 µM (active) | – | – | – | –
Nc1nc(-c2nn(Cc3ccccc3F)c3ncccc23)nc(N)c1N1CCOCC1 | inactive | inactive | – | inactive | – | – | – | –
CC(=O)Nc1ccc([C@H](C)C(=O)Nc2ncc(C(C)C)s2)cc1 | 3.06 µM (active) | 1.22 µM (active) | 611 nM (active) | 1.09 µM (active) | – | – | – | –
